Results from PubChem BioAssay (NCI).
“And” between values parts separate entries of the source, which are not always exact repeats. Equal values may be shown once. Compounds without any hit were thinned out: in the full panel of roughly 83,000, 20% have a hit.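 Cell lines were cultured in 96-well plates, exposed to a single compound concentration, and assessed for percent growth 48 hours later.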 A number with no mark means an inactive call. The source made the active and inactive calls. How the source made its calls: active means growth percent below 10; inactive means the rest.

The compounds below were run on MDA-MB-468 breast (assay: NCI-60 one-dose screen, 48 h (100 = growth as untreated, 0 = no growth, -100 = all killed)). Settings: 10 µM unless noted.

Point of comparison: Cc1cccc(C)c1-c1cc(Cc2ccc(Cl)cc2)c(=O)[nH]n1, growth 96.9%. Against it:
- CCOC(=O)c1c(Nc2nc3ccccc3s2)sc2c1CCC(=O)C2 — lower, 94.8%
- CSCCC(C(=O)O)N1C(=O)/C(=C/c2ccc(O)c(O)c2)SC1=S (stereo not given) — higher, 100%
- O=c1[nH]c(=O)n(C2CC(O)C(CO)O2)cc1C(F)(F)F (stereo not given) — lower, 62.7%
- O=C(CN1C(=O)S/C(=C\C(Cl)=C\c2ccccc2)C1=O)NCCc1ccc(O)cc1 — lower, 17.3%
- O=C(CCCC(=O)Nc1ccc(Cn2nnc3cc(Cl)c(Cl)cc32)cc1)Nc1ccc(CN2N=NC3C=C(Cl)C(Cl)=CC32)cc1 (stereo not given) — lower, 59.1%
- Cn1ncc2cc3c(Nc4ccc(Cl)cc4)cccc3nc21 — lower, 79%
- O=C1c2c(c3c4cc(Br)ccc4[nH]c3c3ccc4ccccc4c23)C(=O)N1O — lower, 62.1%
- COC(=O)[C@]12CC[C@@H](C)[C@H](C)[C@@H]1C1=CC[C@@H]3[C@@]4(C)C(C#N)=CC(C)=C4CC[C@@]3(C)[C@]1(C)CC2 — lower, 76.7%
- Cc1ccc(C)n1-c1ccccc1-n1c(C)ccc1C — higher, 104%
- Nc1c(C(=O)c2ccc(Br)cc2)oc2nc(-c3cnccn3)cc(-c3cccs3)c12 — higher, 99.4%
- c1cc(OCCN2CCCCC2)cc(-c2n[nH]c3ccc(-c4ncn[nH]4)cc23)c1 — lower, 93%
- CCCCCCCCCCCCCCCc1cc(O)ccc1[N+](=O)[O-] — higher, 111%
- O=C1c2c(c3c4ccc(Br)cc4oc3c3[nH]c4ccccc4c23)C(=O)N1O — lower, 45.3%
- CC1=C/C(=C(\c2cc(C)c(O)c(C(=O)O)c2)c2c(Cl)cccc2Cl)C=C(C(=O)O)C1=O — higher, 104%
- Cn1cc(C=O)c2ccccc21 — higher, 100%
- CCOC(CNCc1cc(C)c2[nH]c3ccccc3c2c1C)OCC — lower, 67.6%
- COc1ccc(C2CC(c3cc(OC)c(OC)c(OC)c3)=NN2c2ccc(S(N)(=O)=O)cc2)cc1 (stereo not given) — lower, 71%
- O=C1C(SCc2ccccc2)=C(Cl)CN1c1ccc(Cl)cc1 — lower, 16.3%
- CC(=O)Nc1ccc2c(c1)C(N1CC3CCC(CC3)C1)c1ccccc1-2 (stereo not given) — lower, 94%
- Nc1c(C(=O)Nc2cccc3cnccc23)sc2nc3c(cc12)CN(Cc1ccccc1)CC3 — lower, 94.8%
- Cc1cc(N2CCN(CC(=O)Nc3ccc4c(ccn4Cc4ccccc4)c3)CC2)nc(N2CCCCCC2)n1 — lower, 13.1%
- CSc1nc(-c2cccs2)c2c(N)[nH]nc2n1 — higher, 117%
- Nc1ncnc2c1N=C(c1ccc3c(c1)OCO3)CC(c1cccc(Nc3ccnc4cc(C(F)(F)F)ccc34)c1)N2 (stereo not given) — lower, 86.6%
- Cc1ccc(C(=O)/C(=C\c2ccc([N+](=O)[O-])cc2)S(=O)Cc2ccc(Cl)cc2)cc1 (stereo not given) — lower, 24.3%
- COc1ccc(-c2cnoc2-c2cc(OC)c3c(c2)OCCO3)cc1 — lower, 20.4%
- Cc1cccc(/C=C2\N=C(c3ccccc3)N(c3ccc(S(N)(=O)=O)cc3)C2=O)c1 — higher, 99.2%
- CO[C@H]1/C=C/O[C@@]2(C)Oc3c(C)c(O)c4c(O)c(c(/C=N/N5C(C)CN(Cc6ccccc6)CC5C)c(O)c4c3C2=O)NC(=O)/C(C)=C\C=C\[C@H](C)[C@H](O)[C@@H](C)[C@@H](O)[C@@H](C)[C@H](OC(C)=O)[C@@H]1C (stereo not given in full) — lower, 65.1%
- CCN(CC)CCCN1C(=O)c2c(c(C)c3c(oc4cc(OC)ccc43)c2C)C1=O — higher, 116%

For O=C(CNCCO)Nc1ccc2ncnc(Nc3ccc(OCc4cccc(F)c4)c(Cl)c3)c2c1, the growth was -17.8% (active).
For N#CC1(Nc2ccc3c4c(cccc24)CC3)CCCCC1, the growth was -35.3% (active).
O=C1OC2(c3ccccc31)c1ccc(O)c(O)c1Oc1c2ccc(O)c1O was tested, and the growth was 96.8% and 113%.
For O=C(NCCCCCCCNC(=O)OCc1ccc2c(Cl)cc(Cl)c(O)c2n1)OCc1ccc2c(Cl)cc(Cl)c(O)c2n1, the growth was -57.3% (active).
For Nc1nc2c(c3cnccc13)C(c1ccc(Cl)c(Cl)c1)Cc1cnccc1-2 (stereo not given), the growth was -42.2% (active).
In the case of O=C(OCc1ccc2c(Cl)cc(Cl)c(O)c2n1)c1cc2ccccc2[nH]1, the growth is reported as -73.1% (active).
In the case of CCOc1cccc(Nc2nc(N)nc3[nH]c4ccc(O)cc4c23)c1, the growth is reported as 8.38% (active).
With C=C1C(=O)O[C@H]2[C@H]1CC/C(COC(=O)OC/C1=C/CC[C@@]3(C)O[C@H]3[C@H]3OC(=O)[C@@H](CN(C)C)[C@@H]3CC1)=C\CC[C@@]1(C)O[C@@H]21 the growth was -14% (active).
In the case of COc1ccc2c(c1)nnc1c3cccnc3[nH]c21, the growth is reported as -92.6% (active).
For O=C1/C(=C/N2N=C(c3ccc4ccccc4c3)CC2c2ccccc2O)SC(=S)N1c1cccnc1 (stereo not given), the growth was 7.52% (active).
With Brc1cccc(/C=N/Nc2nc(N/N=C/c3cccc(Br)c3)nc(N3CCOCC3)n2)c1 the growth was 1.09% (active).
